# Screening data deposited in PubChem by National Center for Advancing Translational Sciences (NCATS).
# D1 antag: blocks dopamine activation of the human D1 receptor; HEK293 TREx D1 cells, calcium flux, dopamine EC80; active compounds read low; activity change, negative = inhibition, % at 10 µM; 3.2% of 360,000 active; in the data active = activity change below about -30%
#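 Tetracycline-induced HEK293 T-REx cells with force-coupled D1 receptor were loaded with a no-wash calcium dye. Compound was added after a 10 s baseline and read kinetically for 180 s; EC80 dopamine was then added and calcium flux followed another 180 s.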
# TRHR agonist: TRH receptor (human) agonism; activation, % at 2 µM; 0.18% of 360,000 active; TRHR cells, calcium flux fluo-8, FDSS agonist mode
# Target sequence (P34981 whole entry, looked up): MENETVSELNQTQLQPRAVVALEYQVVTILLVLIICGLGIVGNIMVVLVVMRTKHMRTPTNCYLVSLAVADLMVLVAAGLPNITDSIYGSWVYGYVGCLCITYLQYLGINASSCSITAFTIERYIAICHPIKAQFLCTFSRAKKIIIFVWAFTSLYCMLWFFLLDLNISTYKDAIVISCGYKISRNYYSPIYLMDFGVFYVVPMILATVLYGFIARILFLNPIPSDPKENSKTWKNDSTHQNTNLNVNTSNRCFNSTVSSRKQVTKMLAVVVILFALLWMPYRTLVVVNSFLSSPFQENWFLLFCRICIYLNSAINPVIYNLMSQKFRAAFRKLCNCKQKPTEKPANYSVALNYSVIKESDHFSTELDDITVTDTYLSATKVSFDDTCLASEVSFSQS
#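 Agonist-mode FDSS calcium read (Ex 480/Em 530, 1 s cycles) in 1536-well TRHR cells with fluo-8 dye, after 10-cycle baseline and 23 nL compound addition; TRH at EC20 (10 nM final) added afterwards for the enhancer phase.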
# D1 ag: agonists of human D1 dopamine receptor; P21728; HEK293 T-REx D1 cells, calcium flux, agonist mode; activation, % at 2 µM; 1% of 360,000 active
#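 Tetracycline-induced HEK293 TREx D1 cells, force-coupled to calcium signalling, were dye-loaded with a no-wash calcium kit. Compound was pin-added after a 10 s baseline. Fluorescence was read kinetically at 1 cycle/s for 180 s, with calcium rises flagged as agonism.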
# D1 potentiator: enhances dopamine response at the human D1 receptor. potentiation, % at 10 µM. P21728. 0.036% of 360,000 active. HEK293 TREx D1 cells, calcium flux, dopamine EC20 potentiation. AID 504651; in the data active = potentiation above about 30%
# TRHR enhancer: TRH receptor (human) allosteric enhancement | TRHR cells, fluo-8 calcium fluorescence, EC20 TRH enhancement | 0.66% of 360,000 active | enhancement, % at 2 µM | P34981; in the data active = enhancement above about 30%
#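 TRHR-expressing cells loaded with fluo-8 calcium dye were read kinetically (ex 480/em 530) during compound addition, then stimulated with an EC20 of TRH (10 nM final). Enhancement of the Gq-mediated intracellular calcium response was scored.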
# Hits are given with their value; i = inactive; nt = not tested or not shown. An excerpt weighted towards active compounds, which were near 4.7% of everything screened. Cut-off read from the data, not from the text of the source, unless noted: active = activation above about 30%; inactive = the rest.
SMILES,D1 antag,TRHR agonist,D1 ag,D1 potentiator,TRHR enhancer
O=C(Cc1ccc(O)cc1)N/N=C/c1cccs1,i,i,i,i,i
CCCCCn1c(NCc2ccccc2OC)nc2ccccc21,i,i,i,i,i
N=c1sccn1CC(=O)Nc1cc(S(=O)(=O)N2CCCCC2)ccc1Cl,i,i,i,i,i
N#Cc1nc(-c2ccc(OCc3ccccc3)cc2)oc1N1CCC(C(N)=O)CC1,-36,i,i,i,i
CCN(CC)S(=O)(=O)c1ccc(N2CCN(c3ccccc3O)CC2)nc1,i,i,i,i,i
CCOC(=O)C1CCN(C(=O)c2[nH]c3ccc(OC)cc3c2C)CC1,-67,i,i,i,i
Cc1cc(C)cc(N(CCC#N)C(=O)COC(=O)C2CCN(c3ccc(C(F)(F)F)cn3)CC2)c1,i,i,i,i,i
COc1ccccc1NC(=O)C(C)OC(=O)C1CCN(S(=O)(=O)c2ccc(C)c(C)c2)CC1 (stereo unspecified),i,i,i,i,i
COc1cc2cc(CNc3ccccc3)c(=O)n(CC(=O)Nc3ccc(C)c(Cl)c3)c2cc1OC,i,i,30.4,i,i
COc1ccc(OC)c(-c2noc(CSc3nnc(-c4ccccc4)n3-c3ccccc3)n2)c1,i,i,i,i,i
Cc1ccccc1CNC(=O)Cc1ccccc1[N+](=O)[O-],i,i,i,i,i
CCOc1ccc(C(=O)NC(Cc2ccccc2)C(=O)OC)cc1 (stereo unspecified),-32,i,i,i,i
COc1ccc(CNC(=O)C2=CC(c3ccc(C)cc3)=NS(=O)(=O)N2C)cc1,-34,i,i,i,i
CCOC(=O)c1c(C)[nH]c(C(=O)OC)c1CCC(=O)OC,-36,i,i,i,i
COc1ccccc1NC(=O)/C(C#N)=C/c1cccnc1,-30.8,i,i,i,i
CCCCc1ccc(NC(=O)Cn2nnc3sc4c(c3c2=O)CCC(C)C4)cc1 (stereo unspecified),i,i,i,i,i
O=C(COC(=O)C1CCC1)Nc1ccc(Oc2ccccc2)cc1,i,i,i,i,i
COc1cc(OC)cc(C(=O)NCC2CCCN(C(=O)c3oc(C)cc3C)C2)c1 (stereo unspecified),i,i,i,i,i
Cc1ccc(C(=O)Nc2cccc(C(=O)O)c2)cc1S(=O)(=O)N1CCCC1,-40,i,i,i,i
COc1ccc(OC)c(NC(=O)c2cn3c4c(ccc(Cl)c4c2=O)OC(C)C3)c1 (stereo unspecified),i,i,i,i,i
Cc1cc(C)n2cc(CSc3ccc(Br)cc3)nc2n1,i,i,i,i,i
COc1ccc(C(CCN2CCN(c3ccccc3)CC2)c2c(OC)cc(OC)c3c(-c4ccccc4)cc(=O)oc23)cc1 (stereo unspecified),-42,i,i,i,i
Cc1ccc2c(c1)C(Cc1ccccc1F)C(=O)N2 (stereo unspecified),-46.3,i,i,i,i
Cc1c(C(C)C)c(=O)n(-c2ccc(S(=O)(=O)NC3CCCCC3)cc2)n1C,-52,i,i,i,i
CCOc1nc(NC(=O)NS(=O)(=O)c2ccccc2F)nc(-c2ccccc2)n1,-31,i,i,i,i
SMILES,D1 antag,TRHR agonist,D1 ag,D1 potentiator,TRHR enhancer
Cc1cccc(CC(=O)NC2CCN(C)CC2)c1,i,i,i,i,40
CCOC(=O)C(NCCc1ccccc1F)(NC(=O)CC)C(F)(F)F (stereo unspecified),i,i,i,i,34
Cc1ccc(-n2c3c(c(=O)[nH]c2=O)C(NC(=O)c2ccccc2C)(C(F)(F)F)C(=O)N3)cc1 (stereo unspecified),i,i,i,i,i
COc1cc(/C=N/NC(=O)c2cccnc2)ccc1OCC(=O)N1CCOCC1,i,i,i,i,33
Cc1ccc(OCc2cc(C(=O)NCCn3cccn3)no2)cc1C,i,i,i,i,i
COc1ccc(-c2oc3cc(O)c(OC)c(O)c3c(=O)c2OC)cc1,-30,i,i,i,i
Cc1ccc(C(C)C)c(OC(C)C(=O)NCC2(N(C)C)CCCCC2)c1 (stereo unspecified),i,i,i,i,i
O=C(c1ccc(Br)cc1)N1CCN(CCc2ccncc2)CC1,i,i,i,i,i
CCCCN(CC)CCCNC(=O)c1ccc2c(c1)N(Cc1ccc(C)cc1)C(=O)c1ccccc1S2,-33,i,51,i,i
CC1CN(C(=O)COc2ccc3ccccc3c2Br)CC(C)O1 (stereo unspecified),i,i,i,i,i
CCCCC(=O)Nc1c(C(=O)N2CCN(c3ccccc3)CC2)oc2ccccc12,-48.1,i,i,i,i
COc1ccccc1CN(C)C(=O)c1ccccc1Sc1ccccc1C#N,i,i,i,i,i
Cc1noc(C)c1C(=O)OCC(=O)Nc1ccc(S(N)(=O)=O)cc1,i,i,i,i,i
CC1=C(c2ccc(C)c(C)c2)S(=O)(=O)N(Cc2ccc(C(=O)Nc3cc(F)ccc3F)cc2)C1=O,i,i,i,i,i
O=C(CNc1cccc(S(=O)(=O)N2CCCCCC2)c1)Nc1cccc([N+](=O)[O-])c1,-32.3,i,i,i,i
CCCNC(=O)C(=O)NCC1CCCN1CC (stereo unspecified),i,i,i,i,i
CCCCCCCn1c(=O)c(C(=O)OC)c(N)c2ccccc21,i,i,42,i,i
O=C1NC(=O)/C(=C/c2ccccc2OCc2ccccc2)S1,i,i,i,i,i
COc1ccc(CNc2ncnc3c2[nH]c2ccccc23)cc1,-42,i,33,i,i
COc1ccc(S(=O)(=O)c2c(Nc3ccccc3F)sc(C(=O)c3cccc(OC)c3)c2N)cc1,i,i,80.0,i,i
CS(=O)(=O)CCC(C(=O)Nc1cccc(C(F)(F)F)c1)N1Cc2ccccc2C1=O (stereo unspecified),i,i,i,i,i
CCOC(=O)c1cc(C#N)c(NCc2ccccc2)nc1C,-42.6,i,i,i,i
O=S(=O)(Nc1ccc2c(c1)OCO2)c1cccc(Br)c1,-34,i,i,i,i
Cc1ccccc1NC(=O)CCn1cnc2onc(-c3ccc(F)cc3)c2c1=O,-45,i,i,i,i
CC(=O)Nc1ccc(S(=O)(=O)NCc2cn3c(C)csc3n2)cc1,i,i,i,i,i
O=C(Nc1ccncc1)Nc1ccccn1,i,i,i,i,i
